TrxR1 substrate: rat thioredoxin reductase 1 substrate activity. Potency, µM (top dose mostly 114 µM), without a hit: at the highest dose activity change, negative = substrate turnover. AID 588456. actives 0.01% (n = 390,000). purified TrxR1 substrate turnover, NADPH consumption readout; note: % is set by controls: 0 for no effect and ±100 for the full control effect; nearly all actives have a fitted effect of over 50% in size
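Rat TrxR1, dispensed at 90 nM, was prereduced with 400 uM NADPH (final) for 5 min at ~22 deg C, then incubated with compound 15 min before 400 uM selenite. A first-read NADPH fluorescence drop versus no-compound background flagged substrates.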
TrxR1 inh: inhibitors of rat thioredoxin reductase 1. actives 1% (n = 390,000). recombinant rTrxR1, NADPH fluorescence consumption, selenite substrate. AID 588453. Potency, µM (titrated, usually from 114 µM), for inactives: at the highest dose activity change, negative = inhibition, actives largely listed as inhibitors; note: % is set by controls: 0 for no effect and ±100 for the full control effect; nearly all actives have a fitted effect of over 65% in size
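Rat TrxR1 (90 nM in the dispensed reagent) was pre-reduced with 400 uM NADPH for 5 min at room temperature, then incubated with compound for 15 min. After 400 uM selenite was added, NADPH fluorescence (Ex 340/Em 450 nm) was followed for 8 min.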
Anesthetic bind: binds horse apoferritin like a general anesthetic. P02791. Potency, µM (doses to about 77.5 µM), for inactives: at the highest dose activity change, negative = displacement, usual class: inhibitors. apoferritin/1-aminoanthracene competitive binding, fluorescence. actives 0.074% (n = 350,000); note: % is set by controls: 0 for no effect and ±100 for the full control effect; nearly all actives have a fitted effect of over 20% in size
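Probe: 1-aminoanthracene (50% saturated, PBS). Protein: horse-spleen apoferritin, 10 uM. Incubation: 10 min, room temperature. Detection: 380 nm excitation, 535 nm emission. Analysis: normalized response, four-parameter Hill.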
12-LOX inh: blocks human arachidonate 12S-lipoxygenase. AID 1671190. actives 1.1% (n = 580,000). purified 12hLO, xylenol orange hydroperoxide absorbance. Potency, µM (titrated, usually from 108 µM), without a hit: at the top dose activity change, negative = inhibition, actives largely listed as inhibitors; note: % is set by controls: 0 for no effect and ±100 for the full control effect
Target sequence (P18054 whole entry, looked up): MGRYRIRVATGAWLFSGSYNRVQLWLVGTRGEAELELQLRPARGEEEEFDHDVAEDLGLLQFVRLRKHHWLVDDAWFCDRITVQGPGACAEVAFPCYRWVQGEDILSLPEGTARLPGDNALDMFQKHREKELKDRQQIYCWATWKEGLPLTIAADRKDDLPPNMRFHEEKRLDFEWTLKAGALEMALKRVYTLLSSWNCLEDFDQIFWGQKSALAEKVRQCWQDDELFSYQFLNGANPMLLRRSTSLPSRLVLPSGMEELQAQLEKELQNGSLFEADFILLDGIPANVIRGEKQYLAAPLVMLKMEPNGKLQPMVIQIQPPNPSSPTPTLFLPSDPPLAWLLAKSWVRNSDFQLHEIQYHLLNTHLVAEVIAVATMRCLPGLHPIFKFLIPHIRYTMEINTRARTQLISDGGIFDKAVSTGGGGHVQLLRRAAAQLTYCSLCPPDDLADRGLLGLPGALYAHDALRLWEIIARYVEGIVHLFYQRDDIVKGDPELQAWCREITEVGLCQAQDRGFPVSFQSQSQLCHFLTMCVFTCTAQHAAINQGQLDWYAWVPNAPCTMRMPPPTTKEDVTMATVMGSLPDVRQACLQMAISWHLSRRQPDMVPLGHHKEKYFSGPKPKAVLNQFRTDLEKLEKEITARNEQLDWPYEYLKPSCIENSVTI
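Purified human 12hLO at 150 nM in 25 mM Hepes, 0.01% Triton X-100, pH 7.0, preincubated 15 min at room temperature with compound. Reaction started with 40 uM arachidonic acid, 30 min at room temperature. Hydroperoxide measured by Fe-xylenol orange, 573/405 nm absorbance ratio.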
mIDH1 inhibitor: inhibitors of human mutant IDH1 R132H. O75874. IDH1-R132H enzyme, NADPH consumption, diaphorase/resazurin fluorescence. Potency, µM (doses to about 76.6 µM), without a hit: top-dose activity change, negative = inhibition, most hits filed as inhibitors. actives 0.093% (n = 390,000). AID 602179; note: % is set by controls: 0 for no effect and ±100 for the full control effect; nearly all actives have a fitted effect of over 65% in size
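IDH1-R132H (0.5 ug/mL) preincubated 30 min with compound, then NADPH (0.016 mM) and alpha-KG (2 mM) added; 80 min at RT, pH 7.5. Remaining NADPH coupled via diaphorase/resazurin to fluorescence (540/590 nm); concentration-response curves normalized to no-enzyme control.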
GRP78 ERSR act: induces the endoplasmic reticulum stress response in human glioma cells | Potency, µM, for the others: at the highest dose activation, most hits filed as activators | U87-MG GRP78 promoter luciferase reporter, 16 h | actives 0.02% (n = 420,000); note: series mostly up to about 76 µM; % of control where 0% means no effect; nearly all actives have a fitted effect of over 35% in size
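ERSR induction read as luciferase luminescence (Bright-Glo, 10 min at room temperature) in stably transfected human U87-MG glioma cells exposed to compounds for 16 h, using GRP78 as sensor.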
Numbers without * were called inactive; ! = a repeat was not active; [ ] = remark or other dose. An excerpt weighted towards active compounds, which were near 1.7% of everything screened. Calls come from the whole dose curve; as a rule, active = well fitted curve in the direction sought with a large enough effect; inconclusive = small, poorly fitted or top-dose-only effect, or another doubt; inactive = no such curve, though single readings can be large; an effect the other way counts as inactive or inconclusive. Potency is the fitted concentration of half-maximal effect.

O=C(NCC(=O)N1CCN(S(=O)(=O)c2ccc3c(c2)OCCO3)CC1)c1ccc2c(c1)OCO2 was read as 12-LOX inh -16.8%.
Cc1ccc(C)n1-c1ccc(C(=O)NCc2ccncc2)cc1 was read as TrxR1 substrate 0.5%, TrxR1 inh 44.7µM*, Anesthetic bind -3.4%, 12-LOX inh 0.3%, mIDH1 inhibitor 5.8% and GRP78 ERSR act -2.1%.
`O=C(c1ccccc1)N(Cc1cccc(Br)c1)C1CCS(=O)(=O)C1` (centres undefined) gave TrxR1 substrate 7.9%, TrxR1 inh 20.2%, Anesthetic bind -5.0%, 12-LOX inh 0.4%, mIDH1 inhibitor 2.7% and GRP78 ERSR act -2.3%.
CN(C)CCNC(=O)C(c1ccccc1)c1ccccc1 was read as TrxR1 substrate 0.4%, TrxR1 inh 20.6%, Anesthetic bind -4.4%, 12-LOX inh 0.0%, mIDH1 inhibitor -1.7% and GRP78 ERSR act -2.6%.
`NS(=O)(=O)c1ccc(CNC(=O)/C=C/c2ccco2)cc1` gave TrxR1 substrate 4.5%, TrxR1 inh 17.8µM*, Anesthetic bind 2.3%, 12-LOX inh 1.5%, mIDH1 inhibitor 1.4% and GRP78 ERSR act 4.2%.
`CSCC(=O)N1CC[C@H](NC(=O)Nc2cccc(SC)c2)[C@H]1C(=O)N[C@H](Cc1ccccc1)C(N)=O` gave 12-LOX inh 0.3%.
Screening CCCc1nc(C)cc(N2CCC(NCCc3ccc(Cl)cc3)CC2)n1 returned 12-LOX inh 8.91µM*.
Screening CC(=O)Nc1ccc(C(=O)OC(C)C(=O)C23CC4CC(CC(C4)C2)C3)cc1 (centres undefined) returned 12-LOX inh 1.7%.
For CC1=C[C@@H](CNC(=O)CCCC(=O)O)[C@H](C(C)C)C[C@H]1Cc1nc2ccc(F)cc2[nH]1 the results were 12-LOX inh 5.5%[176 µM].
COc1ccc(N=c2ssnc2Cl)cc1 was read as TrxR1 substrate -21.3%, TrxR1 inh inconclusive, Anesthetic bind -12.3%, mIDH1 inhibitor 2.1% and GRP78 ERSR act 1.2%.
`N#CC(C#N)=C1NC(N)=C(C#N)C(c2ccccc2)=C1C#N` gave Anesthetic bind 10.5% and 12-LOX inh 6.31µM*.
Screening COc1cccc(CNC(=O)CCS(=O)(=O)c2cccc3nonc23)c1 returned TrxR1 substrate -0.5%, TrxR1 inh 15.8µM*, Anesthetic bind -13.2%, 12-LOX inh 0.0%, mIDH1 inhibitor -1.9% and GRP78 ERSR act 0.7%.
Screening CC(=O)N1CCc2cc(C(=O)CN3CCC(C)CC3)ccc21 returned TrxR1 substrate -6.2%[57.1 µM], TrxR1 inh inconclusive, Anesthetic bind -16.6%, 12-LOX inh -2.3%, mIDH1 inhibitor 13.9% and GRP78 ERSR act -1.8%.
For COc1nc2cc(C)c(C)cc2nc1C(=O)Nc1ccc(Cl)cc1 the results were 12-LOX inh 12.4%.
For O=c1[nH]c(/C=C/c2ccccc2)c([N+](=O)[O-])c(=O)[nH]1 the results were TrxR1 substrate -9.7%, TrxR1 inh -5.2%[57.1 µM], Anesthetic bind -1.8%, 12-LOX inh -4.6%, mIDH1 inhibitor -22.6% and GRP78 ERSR act -3.5%.
`C/C(=N/Nc1ccc(S(N)(=O)=O)cc1[N+](=O)[O-])c1ccccc1Br` gave 12-LOX inh 35.5µM*.
CC(C)OCCCNC(=O)Cn1cnc2c1c(=O)n(C)c(=O)n2C was read as 12-LOX inh -1.4%.
Screening Cn1c(-n2cccc2)c(-c2c(-c3cccc4ccccc34)[nH]c3c2c(=O)[nH]c(=O)n3C)c(=O)[nH]c1=O returned 12-LOX inh 17.8µM*.
Screening O=C(NC1CCCC1)C(c1ccncc1)N(C(=O)c1csnn1)c1ccccc1 (centres undefined) returned TrxR1 substrate 3.5%[57.1 µM], TrxR1 inh 10.6%, Anesthetic bind 2.6%, 12-LOX inh -9.0%, mIDH1 inhibitor -2.1% and GRP78 ERSR act -5.6%.
Screening Cc1ccc(C(=O)O)cc1NC(=S)NC(=O)c1ccc(-c2ccccc2)cc1 returned TrxR1 substrate 1.3%, TrxR1 inh 39.8µM*, Anesthetic bind -19.6%, 12-LOX inh 8.91µM*, mIDH1 inhibitor -2.5% and GRP78 ERSR act 3.0%.
`Cc1cc(SCC(=O)c2ccc(O)c(O)c2)n2nc(C)c(-c3ccccc3)c2n1` gave TrxR1 substrate 0.2%, TrxR1 inh 9.5%, Anesthetic bind -13.3%, 12-LOX inh 39.8µM*, mIDH1 inhibitor -3.9% and GRP78 ERSR act -6.2%.
`CCN1C(=O)[C@H]2[C@@H](c3ccc(SC4CCCCC4)c(OC)c3)N3CCCC[C@@]3(C(=O)OC)[C@H]2C1=O` gave TrxR1 substrate -0.5%[57.1 µM], TrxR1 inh -4.3%[57.1 µM], 12-LOX inh -19.2%, mIDH1 inhibitor -12.4% and GRP78 ERSR act 0.7%.
Screening O=C(Nc1ccc(-c2noc(/C=C/c3ccccc3)n2)cc1)c1ccc(Br)o1 returned 12-LOX inh 28.2µM*.
Screening COc1ccc(Cn2nnnc2C(c2ccc(N(C)C)cc2)N2CCC(C(N)=O)CC2)cc1 (centres undefined) returned TrxR1 substrate 0.2%[57.1 µM], TrxR1 inh 7.08µM*, Anesthetic bind -4.0%, 12-LOX inh -10.9%, mIDH1 inhibitor -4.8% and GRP78 ERSR act -7.0%.
For Cc1ccccc1NC(=O)CCCn1cnc2c1c(=O)n(C)c(=O)n2C the results were 12-LOX inh -33.8%.
CC(=O)Nc1ccc(S(=O)(=O)N[C@H]2CO[C@H]3[C@@H]2OC[C@@H]3Nc2nccc(-c3ccco3)n2)cc1 was read as 12-LOX inh 14.0%.
For CC1(C)CC(=O)C2=C(C1)OC1=C(C(=O)CC(C)(C)C1)C2c1ccc(O)c([N+](=O)[O-])c1 the results were TrxR1 substrate 4.6%, TrxR1 inh 17.7%, Anesthetic bind -6.1%, 12-LOX inh -25.2%, mIDH1 inhibitor 12.7% and GRP78 ERSR act -2.7%.
`O=C(c1ccccc1)C(c1ccccc1)[n+]1csc2ccccc21` (centres undefined) gave TrxR1 substrate 6.6%, TrxR1 inh 1.0% and GRP78 ERSR act -6.1%.
Screening C#CCNC(=O)c1nc(C(C)(C)C)c2cnccn12 returned 12-LOX inh 1.4%[12.5 µM].
CCN(C(=O)CN1C(=O)NC2(CCOCC2)C1=O)c1cccc(C)c1 was read as 12-LOX inh 33.6%.
`CN(C)S(=O)(=O)c1cccc(NC(=S)NNC(=O)c2cc3ccccc3cc2O)c1` gave TrxR1 substrate 0.5%, TrxR1 inh -31.7%, 12-LOX inh 35.5µM*, mIDH1 inhibitor -1.9% and GRP78 ERSR act 3.6%.
`CN(Cc1ccco1)S(=O)(=O)c1nnc(NC(=O)c2cccc(Cl)c2)s1` gave TrxR1 substrate 3.7%, TrxR1 inh 25.1µM*!, Anesthetic bind 0.4%, 12-LOX inh inconclusive, mIDH1 inhibitor 46.6% and GRP78 ERSR act 4.1%.

High-throughput results: PubChem BioAssay, National Center for Advancing Translational Sciences (NCATS)
